Results filed as inconclusive are left out. The source made the active and inactive calls. The calls were made as follows, unless noted: active = hit-call score of the fitted dose curve at least 0.9, where 1 is the maximum; inactive = score below 0.9.

The target of assay [1] is Retinoic acid receptor RXR-alpha (Homo sapiens) (UniProt P19793). Kind of assay: ATG_RXRa_TRANS: Attagene TRANS-FACTORIAL HepG2 Assay for human Retinoid X Receptor alpha (RXRa) (AID 2283012; active = hit-call score of the fitted dose curve at least 0.9, where 1 is the maximum). The procedure, abridged:
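HepG2 cells transiently transfected with multiplexed GAL4-UAS reporter units and chimeric NR-GAL4 fusions, dosed 24 h. Reporter mRNA measured by RT-PCR, FAM labelling, HpaI digestion and capillary electrophoresis; gain-of-signal fitted relative to DMSO baseline.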

Assay [2] has as its target human Retinoid X Receptor beta (RXRb), RXRB (gene 6257) (UniProt P28702). Kind of assay: ATG_RXRb_TRANS: Attagene TRANS-FACTORIAL HepG2 Assay for human Retinoid X Receptor beta (RXRb) (AID 2283013; active = hit-call score of the fitted dose curve at least 0.9, where 1 is the maximum). The procedure, abridged:
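HepG2 cells transiently transfected with multiplexed reporter units driven by GAL4-UAS and exogenous chimeric NR-Gal4 proteins; treated 24 h. Reporter mRNA measured by RT-PCR, 6-FAM labelling and capillary electrophoresis; gain-of-signal fitted versus DMSO baseline.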

Read-out in assay [3]: E-selectin (Homo sapiens) (UniProt P16581)
Briefly: BSK_3C_Eselectin: BioMAP Diversity Plus: 3C Assay for Eselectin Biomarker Activity (AID 2283015).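 As to outcome: cell surface E-selectin protein quantified by ELISA 24 h after dosing.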 The note with it: primary human endothelial cells (HUVEC); actives raise or lower the signal. Summed up:
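Human vascular endothelium from umbilical vein is exposed to test chemicals for 24 h. E-selectin levels are read by ELISA and compared with DMSO controls.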

Read-out in assay [4]: Interleukin-1 alpha (IL1a), IL1A (gene 3552)
Briefly: BSK_BE3C_IL1a: BioMAP Diversity Plus: BE3C Assay for Interleukin-1 alpha (IL1a) Biomarker Activity (AID 2283016). As to conditions: primary human bronchial epithelial cells; actives raise or lower the signal. The procedure, abridged:
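Human primary bronchial epithelial cells (BE3C system) were dosed with compound and IL-1a measured by ELISA 24 h later. Activity was fitted bidirectionally against DMSO baseline; cytotoxicity was tracked in parallel cultures by SRB total-protein staining.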

Read-out in assay [5]: Monocyte Chemoattractant Protein-1 (MCP1), CCL2 (gene 6347)
Kind of assay: BSK_3C_MCP1: BioMAP Diversity Plus: 3C Assay for Monocyte Chemoattractant Protein-1 (MCP1) Biomarker Activity (AID 2283017). The note with it: primary human endothelial cells (HUVEC); actives raise or lower the signal. The procedure, abridged:
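Endothelial cells from human umbilical vein are dosed with chemical, cultured 24 h, then assayed for MCP-1 by ELISA; both increases and decreases are modelled against DMSO controls.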

Read-out in assay [6]: Monocyte Chemoattractant Protein-1 (MCP1), CCL2 (gene 6347)
Kind of assay: BSK_4H_MCP1: BioMAP Diversity Plus: 4H Assay for Monocyte Chemoattractant Protein-1 (MCP1) Biomarker Activity (AID 2283018). As to conditions: primary human endothelial cells (HUVEC); actives raise or lower the signal. The procedure, abridged: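 Human umbilical vein endothelial cells (4H system) dosed with chemical; MCP-1 measured by ELISA 24 h after dosing. Bidirectional curve fitting against DMSO negative control as baseline; parallel SRB total-protein staining tracks overt cytotoxicity.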

Read-out in assay [7]: Interleukin-8 (IL8), CXCL8 (gene 3576)
Briefly: BSK_3C_IL8: BioMAP Diversity Plus: 3C Assay for Interleukin-8 (IL8) Biomarker Activity (AID 2283020). As to conditions: primary human endothelial cells (HUVEC); actives raise or lower the signal. The procedure, abridged: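 Primary human umbilical vein endothelial cells (3C system) were exposed to test chemical for 24 h, then IL-8 was quantified by ELISA. Responses were fitted bidirectionally against DMSO vehicle as baseline.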

Read-out in assay [8]: Monokine induced gamma interferon (MIG), CXCL9 (gene 4283)
Kind of assay: BSK_3C_MIG: BioMAP Diversity Plus: 3C Assay for Monokine induced gamma interferon (MIG) Biomarker Activity (AID 2283021).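 As to AC50: MIG protein level measured by immunoassay in the treated endothelial cultures.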 As to conditions: primary human endothelial cells (HUVEC); actives raise or lower the signal. The procedure, abridged: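 Primary human umbilical vein endothelial cells in the 3C system were exposed to chemical for 24 h, after which MIG was quantified by ELISA. Activity was fitted bidirectionally against DMSO as negative control and baseline.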

Assay [9] can be described thus: BSK_3C_SRB: Viability Assessment in the BioMAP Diversity Plus: 3C Assay (AID 2283023).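 Also: cells read 24 h after compound dosing; fitted both ways against DMSO so a hit may be signal rise or drop.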 As to conditions: primary human endothelial cells (HUVEC). Summed up:
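Cells were dosed with chemical, cultured 24 h, fixed with 10% TCA, stained with 0.1% SRB and read at 560 nm. Human umbilical vein endothelium was used; DMSO served as negative control and baseline.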

Read-out in assay [10]: Matrix Metallopeptidase 1 (MMP1), MMP1 (gene 4312)
Briefly: BSK_BE3C_MMP1: BioMAP Diversity Plus: BE3C Assay for Matrix Metallopeptidase 1 (MMP1) Biomarker Activity (AID 2283024). The note with it: primary human bronchial epithelial cells; actives raise or lower the signal. The procedure, abridged:
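Primary human bronchial epithelial cells were dosed with test chemicals, and MMP1 levels were measured by ELISA 24 h later. Data were fitted bidirectionally against DMSO as the negative control and activity baseline.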

Assay [11] in a line: BSK_3C_Vis: BioMAP Diversity Plus: 3C Assay for Morphology Visualization (AID 2283025).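 Also: fitted both ways so gain or loss versus DMSO counts.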 As to conditions: primary human endothelial cells (HUVEC). The procedure, abridged:
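Human umbilical vein endothelial cells in the 3C system were imaged by light microscopy 24 h after chemical dosing to record cell morphology. Activity was fitted bidirectionally against DMSO as negative control and baseline; the endpoint serves as a background control.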

Read-out in assay [12]: Pselectin, SELP (gene 6403)
Briefly: BSK_4H_Pselectin: BioMAP Diversity Plus: 4H Assay for Pselectin Biomarker Activity (AID 2283026). As to conditions: primary human endothelial cells (HUVEC); actives raise or lower the signal. Summed up:
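Primary human umbilical vein endothelial cells were exposed to test chemical for 24 h, then cell-surface P-selectin was quantified by ELISA. Activity was fitted bidirectionally against DMSO as negative control and baseline.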

Assay [13] in a line: BSK_4H_SRB: Viability Assessment in the BioMAP Diversity Plus: 4H Assay (AID 2283027).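 Also: cells exposed to compound for 24 h before staining.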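 As to AC50: curves fitted both ways versus DMSO so AC50 may be loss or gain.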 As to conditions: primary human endothelial cells (HUVEC). The procedure, abridged:
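Human umbilical vein endothelial cells were dosed with chemical and, after 24 h, fixed with 10% TCA, stained with 0.1% sulforhodamine B, and read at 560 nm to give total protein as a cytotoxicity measure. Bidirectional fitting relative to DMSO control.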

Assay [14] is described as follows: BSK_BE3C_SRB: Viability Assessment in the BioMAP Diversity Plus: BE3C Assay (AID 2283028).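 As to AC50: fitted both ways so AC50 may mark signal gain or loss versus DMSO.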 As to conditions: primary human bronchial epithelial cells. The procedure, abridged: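 Overt cytotoxicity was assessed as total protein in confluent human primary bronchial epithelial cultures 24 h after chemical addition, using 0.1% sulforhodamine B staining read at 560 nm.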

Read-out in assay [15]: Thrombomodulin, THBD (gene 7056)
Briefly: BSK_3C_Thrombomodulin: BioMAP Diversity Plus: 3C Assay for Thrombomodulin Biomarker Activity (AID 2283029). As to conditions: primary human endothelial cells (HUVEC); actives raise or lower the signal. The procedure, abridged:
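Primary human umbilical vein endothelial cells (3C system) were exposed to chemical for 24 h, then thrombomodulin levels were measured by ELISA. Activity was fitted bidirectionally against the DMSO negative control as baseline.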

Read-out in assay [16]: Urokinase-type plasminogen activator receptor (uPAR), PLAUR (gene 5329)
Briefly: BSK_4H_uPAR: BioMAP Diversity Plus: 4H Assay for Urokinase-type plasminogen activator receptor (uPAR) Biomarker Activity (AID 2283030). The note with it: primary human endothelial cells (HUVEC); actives raise or lower the signal. The procedure, abridged: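 Chemicals are dosed onto human vascular endothelial primary cells (umbilical vein). After 24 h, uPAR is read by ELISA. Gain or loss of signal is fitted relative to DMSO.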

Read-out in assay [17]: Vascular endothelial growth factor receptor 2 (Homo sapiens) (UniProt P35968)
Briefly: BSK_4H_VEGFRII: BioMAP Diversity Plus: 4H Assay for Vascular endothelial growth factor receptor 2 (VEGFR2) Biomarker Activity (AID 2283031). As to conditions: primary human endothelial cells (HUVEC); actives raise or lower the signal. The procedure, abridged: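 VEGFRII levels on human vascular endothelial primary cells were determined by ELISA at 24 hours post-dosing, with gain- or loss-of-signal fitted against DMSO controls.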

Read-out in assay [18]: Human Leukocyte Antigen - DR isotype (HLADR), HLA-DRA (gene 3122)
Kind of assay: BSK_3C_HLADR: BioMAP Diversity Plus: 3C Assay for Human Leukocyte Antigen - DR isotype (HLADR) Biomarker Activity (AID 2283019).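 As to outcome: ELISA of cell-surface HLA-DR on HUVEC 24 h after dosing.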 As to conditions: primary human endothelial cells (HUVEC); actives raise or lower the signal. Summed up:
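Endothelial cells from human umbilical vein are treated with test chemical; after 24 h, HLA-DR levels are measured by ELISA. Data are fitted in both directions using DMSO as the baseline.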

The target of assay [19] is human Vitamin D Receptor (VDR), VDR (gene 7421) (UniProt P11473). Briefly: ATG_VDR_TRANS: Attagene TRANS-FACTORIAL HepG2 Assay for human Vitamin D Receptor (VDR) (AID 2283022; active = hit-call score of the fitted dose curve at least 0.9, where 1 is the maximum). Summed up:
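Fluorescence of labelled reporter cDNA fragments, resolved by capillary electrophoresis, gives mRNA induction after 24 h treatment of HepG2 cells carrying transfected Gal4-fusion reporter units. Activity is fitted in the positive direction with DMSO as baseline.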

Assay [20] concerns the target human Thyroid Receptor alpha (THRa1), THRA (gene 7067) (UniProt P10827). Kind of assay: ATG_THRa1_TRANS: Attagene TRANS-FACTORIAL HepG2 Assay for human Thyroid Receptor alpha (THRa1) (AID 2283014; active = hit-call score of the fitted dose curve at least 0.9, where 1 is the maximum). Summed up:
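First, HepG2 cells receive multiple GAL4-UAS reporter units and the chimeric receptor. They are then dosed for 24 h, after which RNA is reverse-transcribed, amplified, labelled, HpaI-cut and sized by capillary electrophoresis; gain relative to DMSO is scored.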

Sequence of human Vitamin D Receptor (VDR), VDR (gene 7421) (P11473 whole entry, looked up, the tested form may be a part): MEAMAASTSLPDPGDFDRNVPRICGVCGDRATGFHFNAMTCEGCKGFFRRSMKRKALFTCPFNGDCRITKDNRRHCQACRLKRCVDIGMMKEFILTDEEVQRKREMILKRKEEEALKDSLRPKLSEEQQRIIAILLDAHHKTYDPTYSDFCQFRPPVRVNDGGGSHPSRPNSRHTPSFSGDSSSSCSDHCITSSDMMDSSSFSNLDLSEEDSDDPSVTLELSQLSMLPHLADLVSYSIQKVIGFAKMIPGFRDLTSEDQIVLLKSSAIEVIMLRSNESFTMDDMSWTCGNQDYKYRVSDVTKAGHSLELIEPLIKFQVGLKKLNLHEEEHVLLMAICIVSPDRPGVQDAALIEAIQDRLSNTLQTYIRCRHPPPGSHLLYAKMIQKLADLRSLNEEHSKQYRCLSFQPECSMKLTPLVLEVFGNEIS
Sequence of human Retinoid X Receptor beta (RXRb), RXRB (gene 6257) (P28702 whole entry, looked up, the tested form may be a part): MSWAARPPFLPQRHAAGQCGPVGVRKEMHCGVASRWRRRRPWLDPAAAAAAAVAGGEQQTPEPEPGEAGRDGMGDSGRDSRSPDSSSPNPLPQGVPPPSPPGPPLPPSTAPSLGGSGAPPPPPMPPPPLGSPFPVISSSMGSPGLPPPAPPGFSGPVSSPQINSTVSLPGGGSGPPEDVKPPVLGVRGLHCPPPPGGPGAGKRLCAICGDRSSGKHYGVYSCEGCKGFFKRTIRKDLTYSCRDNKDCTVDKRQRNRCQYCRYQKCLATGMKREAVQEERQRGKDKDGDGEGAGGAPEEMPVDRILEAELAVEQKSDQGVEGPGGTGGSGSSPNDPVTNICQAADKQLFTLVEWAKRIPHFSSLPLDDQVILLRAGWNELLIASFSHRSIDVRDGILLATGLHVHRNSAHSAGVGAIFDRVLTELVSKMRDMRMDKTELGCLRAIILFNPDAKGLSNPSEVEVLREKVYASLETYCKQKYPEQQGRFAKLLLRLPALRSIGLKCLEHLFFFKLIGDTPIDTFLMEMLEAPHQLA
Sequence of human Thyroid Receptor alpha (THRa1), THRA (gene 7067) (P10827 whole entry, looked up, the tested form may be a part): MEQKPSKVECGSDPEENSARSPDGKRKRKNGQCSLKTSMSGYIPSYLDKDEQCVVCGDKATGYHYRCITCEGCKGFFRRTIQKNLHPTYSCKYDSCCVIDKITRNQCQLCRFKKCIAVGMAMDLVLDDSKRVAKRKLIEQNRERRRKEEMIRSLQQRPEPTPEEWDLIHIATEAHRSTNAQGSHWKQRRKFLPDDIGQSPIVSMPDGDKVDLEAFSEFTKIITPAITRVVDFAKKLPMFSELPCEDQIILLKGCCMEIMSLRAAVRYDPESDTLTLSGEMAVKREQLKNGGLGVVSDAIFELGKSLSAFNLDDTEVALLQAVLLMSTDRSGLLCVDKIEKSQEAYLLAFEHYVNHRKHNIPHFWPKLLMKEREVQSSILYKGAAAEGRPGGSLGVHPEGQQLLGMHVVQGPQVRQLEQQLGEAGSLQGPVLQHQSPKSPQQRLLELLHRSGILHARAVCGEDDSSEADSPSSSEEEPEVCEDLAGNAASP
Sequence of Retinoic acid receptor RXR-alpha (Homo sapiens) (P19793 whole entry, looked up, the tested form may be a part): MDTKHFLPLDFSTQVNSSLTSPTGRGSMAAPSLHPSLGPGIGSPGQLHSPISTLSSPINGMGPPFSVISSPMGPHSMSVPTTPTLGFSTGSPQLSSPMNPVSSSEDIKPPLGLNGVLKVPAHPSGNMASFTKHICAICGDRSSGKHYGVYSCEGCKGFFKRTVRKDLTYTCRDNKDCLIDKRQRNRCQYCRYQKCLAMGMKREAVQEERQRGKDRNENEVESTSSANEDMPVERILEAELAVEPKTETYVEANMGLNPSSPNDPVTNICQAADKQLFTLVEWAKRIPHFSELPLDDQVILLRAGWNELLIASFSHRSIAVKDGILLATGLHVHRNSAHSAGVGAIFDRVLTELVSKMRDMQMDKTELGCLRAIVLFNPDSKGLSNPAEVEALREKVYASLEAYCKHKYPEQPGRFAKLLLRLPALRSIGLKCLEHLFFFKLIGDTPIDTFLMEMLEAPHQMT
Sequence of E-selectin (Homo sapiens) (P16581 whole entry, looked up): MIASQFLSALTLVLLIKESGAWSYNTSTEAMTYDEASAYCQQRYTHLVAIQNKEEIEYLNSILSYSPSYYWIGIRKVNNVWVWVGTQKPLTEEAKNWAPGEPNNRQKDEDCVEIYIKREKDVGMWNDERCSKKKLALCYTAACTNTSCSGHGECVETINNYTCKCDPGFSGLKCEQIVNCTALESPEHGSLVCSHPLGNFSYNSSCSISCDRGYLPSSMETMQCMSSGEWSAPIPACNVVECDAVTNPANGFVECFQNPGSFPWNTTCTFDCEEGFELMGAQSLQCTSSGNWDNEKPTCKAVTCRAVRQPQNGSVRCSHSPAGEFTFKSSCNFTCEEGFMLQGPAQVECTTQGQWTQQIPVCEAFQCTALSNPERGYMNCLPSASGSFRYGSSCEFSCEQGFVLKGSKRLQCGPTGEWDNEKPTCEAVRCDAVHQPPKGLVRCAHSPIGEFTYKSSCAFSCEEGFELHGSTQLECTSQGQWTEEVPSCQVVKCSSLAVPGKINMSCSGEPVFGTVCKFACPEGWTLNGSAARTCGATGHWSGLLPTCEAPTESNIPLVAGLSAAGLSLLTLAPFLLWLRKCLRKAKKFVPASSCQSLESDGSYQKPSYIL

Regarding `COc1ccc(C(=O)Nc2nc3ccccc3c(NCc3ccccc3)c2C#N)cc1`, the compound was classed as inactive in [1], in assay [2], in [3], in [4], in assay [5] and in assay [6]. The result in assay [7], in assay [8], in assay [12], in assay [13], in assay [14] and in assay [15] was inactive. Besides, the outcome in [16] and in assay [17] was inactive. In addition, the values for the AC50 in assay [9], in assay [10] and in assay [11] were 8.6 µM (active), 7.48 µM (active) and 39 µM (active), respectively.

On to `CN(C)CCCN1c2ccccc2Sc2ccc(Cl)cc21`, for which the call in assay [1], in [19], in assay [15] and in [17] was inactive. In addition, the AC50 in assay [3] is 33 µM (active); in assay [4], 31.1 µM (active); in assay [5] it was 30.4 µM (active); in [6] it was 4.5 µM (active); in [18] it was 29.1 µM (active); in [7] it was 20 µM (active). Moreover, the AC50 in assay [8] is 32.2 µM (active); in assay [10] it was 32.9 µM (active); in [12], 35.9 µM (active); in assay [13], 26 µM (active); in assay [14], 39 µM (active); in assay [16] it was 12.2 µM (active).

On to `CCCCCCC(CCCCCCCCCCC(=O)OCC(COC(C)=O)OC(C)=O)OC(C)=O` (centres undefined), for which the AC50 was 50 µM (active) in assay [2] and 12.3 µM (active) in [4]. Moreover, the outcome in [20], in assay [3], in assay [5], in assay [6], in assay [18] and in assay [7] was inactive. Further, the outcome in assay [8], in assay [19], in assay [9], in assay [10], in [11] and in assay [12] was inactive. Further, the outcome in assay [13], in [14], in assay [15], in assay [16] and in assay [17] was inactive.

For `NC(=Nc1ccccc1)Nc1ccccc1`, the result in assay [1], in assay [2], in assay [3], in [4], in assay [5] and in assay [6] was inactive. The result in [7], in assay [8], in assay [9], in assay [10], in [11] and in assay [13] was inactive. Besides, the outcome in assay [14], in [15], in [16] and in assay [17] was inactive.

Regarding `C/C=C/C=C/C(=O)O`, in [2], the AC50 was 41.5 µM (active). Moreover, the outcome in assay [20], in [3], in assay [4], in [5], in assay [6] and in [18] was inactive. Moreover, the result in assay [7], in assay [8], in assay [9], in assay [10], in [11] and in assay [12] was inactive. The result in assay [13], in assay [14], in assay [15] and in assay [16] was inactive.

On to `COC(=O)CCCC(=O)OC`, for which the compound was classed as inactive in assay [1], in assay [3], in assay [4], in [5], in [6] and in [18]. The result in [7], in [8], in assay [19], in [9], in assay [10] and in assay [11] was inactive. For the same compound, the outcome in assay [12], in [13], in [14], in assay [15], in assay [16] and in assay [17] was inactive.

As for `Cn1cnc2c1c(=O)[nH]c(=O)n2C`, the result in assay [1], in assay [3], in assay [4], in assay [5], in assay [6] and in assay [7] was inactive. The outcome in [8], in assay [9], in assay [10], in [11], in assay [12] and in assay [13] was inactive. For the same compound, the outcome in [14], in [15], in [16] and in assay [17] was inactive.

For orientation: AC50 means the concentration giving half of the maximal activity seen.

Source of the values: PubChem BioAssay (EPA / NIEHS).
